For seven sequences, binding signal results are on record in PMC4081100, “A DNA-binding-site landscape and regulatory network analysis for NAC transcription factors in Arabidopsis thaliana”.

Holding throughout (test): universal protein binding microarray (PBM); transcription factors of Arabidopsis thaliana; high values mean tight binding
The target in one test is T1, GST-ANAC092(1-176) (Arabidopsis thaliana, UniProt Q9FKA0 1-176).
T1 sequence: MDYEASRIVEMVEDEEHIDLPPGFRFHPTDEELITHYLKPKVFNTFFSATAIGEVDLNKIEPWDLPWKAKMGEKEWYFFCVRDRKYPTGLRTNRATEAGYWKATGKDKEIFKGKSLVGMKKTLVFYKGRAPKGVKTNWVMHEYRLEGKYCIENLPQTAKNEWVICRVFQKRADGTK
The note with it: protein: recombinant; tags: GST; chain copies: 2; dsDNA, one strand shown. The gist of the method: (§1)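 Protein amounts were determined by A280 or anti-GST western blot after glutathione–Sepharose 4B purification of GST-tagged proteins induced in cells, with zinc acetate included for zinc-finger proteins. Duplicate runs at 200 to 500 nM final were done on custom all-10-mer Agilent 4 × 180K arrays made double-stranded by primer extension. The normalised enrichment score (E-score) over gapped and ungapped 8-mers is the measure of binding.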

A further test deals with GST-NTL6(1-168) (Arabidopsis thaliana, UniProt Q9SCK6 1-168). The note with it: protein: recombinant; tags: GST; chain copies: 2; dsDNA, one strand shown. A digest of the protocol: as §1
Chain of GST-NTL6(1-168) (Q9SCK6 1-168): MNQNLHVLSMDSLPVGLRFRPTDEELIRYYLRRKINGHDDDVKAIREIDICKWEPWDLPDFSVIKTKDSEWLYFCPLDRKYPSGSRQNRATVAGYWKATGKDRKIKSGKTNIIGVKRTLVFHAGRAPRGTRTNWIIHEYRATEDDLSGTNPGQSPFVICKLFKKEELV
The next test addresses T2, GST-ANAC019 NAC domain (Arabidopsis thaliana, UniProt Q9C932 14-162).
T2 sequence: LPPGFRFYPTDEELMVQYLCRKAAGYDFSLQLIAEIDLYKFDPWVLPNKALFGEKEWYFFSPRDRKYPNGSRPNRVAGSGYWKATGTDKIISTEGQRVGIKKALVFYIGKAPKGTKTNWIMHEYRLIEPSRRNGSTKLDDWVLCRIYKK
The note with it: protein: recombinant; tags: GST; chain copies: 2; dsDNA, one strand shown. The gist of the method: as §1

Another test has as its target T3, GST-ANAC055(1-171) (Arabidopsis thaliana, UniProt Q9LDY8 1-171).
T3 sequence: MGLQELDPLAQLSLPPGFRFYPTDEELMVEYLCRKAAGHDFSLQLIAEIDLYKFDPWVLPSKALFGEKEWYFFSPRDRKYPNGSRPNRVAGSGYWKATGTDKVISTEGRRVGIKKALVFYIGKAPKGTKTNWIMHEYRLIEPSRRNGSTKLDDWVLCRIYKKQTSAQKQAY
The settings on record: protein: recombinant; tags: GST; chain copies: 2; dsDNA, one strand shown. The gist of the method: as §1

A further test has as its target T4, GST-ATAF1 NAC domain (Arabidopsis thaliana, UniProt Q39013 7-158).
T4 sequence: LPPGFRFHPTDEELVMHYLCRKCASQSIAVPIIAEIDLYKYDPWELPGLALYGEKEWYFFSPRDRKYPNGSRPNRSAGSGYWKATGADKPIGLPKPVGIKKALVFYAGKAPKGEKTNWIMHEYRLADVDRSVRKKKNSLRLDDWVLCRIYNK
The note with it: protein: recombinant; tags: GST; chain copies: 2; dsDNA, one strand shown. The gist of the method:
as §1

Test [1] concerns the target T5, GST-ANAC092(1-285) full length (Arabidopsis thaliana, UniProt Q9FKA0 1-285).
T5 sequence: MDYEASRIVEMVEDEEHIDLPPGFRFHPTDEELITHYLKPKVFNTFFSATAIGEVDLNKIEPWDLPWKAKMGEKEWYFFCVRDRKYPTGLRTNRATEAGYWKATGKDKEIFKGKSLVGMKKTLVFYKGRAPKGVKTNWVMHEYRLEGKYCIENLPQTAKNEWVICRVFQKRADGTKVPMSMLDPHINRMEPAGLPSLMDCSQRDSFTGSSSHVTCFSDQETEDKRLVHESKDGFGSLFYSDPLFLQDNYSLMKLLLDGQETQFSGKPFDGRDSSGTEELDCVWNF
The settings on record: protein: recombinant; tags: GST; chain copies: 2; dsDNA, one strand shown. The gist of the method: as §1

The next test has as its target T6, GST-NAP(1-166) (Arabidopsis thaliana, UniProt O49255 1-166).
T6 sequence: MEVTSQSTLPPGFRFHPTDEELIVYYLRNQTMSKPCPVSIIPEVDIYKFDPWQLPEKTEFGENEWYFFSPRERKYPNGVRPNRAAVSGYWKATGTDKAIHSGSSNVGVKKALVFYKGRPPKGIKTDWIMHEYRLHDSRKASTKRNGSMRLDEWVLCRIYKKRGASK
The settings on record: protein: recombinant; tags: GST; chain copies: 2; dsDNA, one strand shown. A digest of the protocol: as §1

The target in the next test is T7, GST-NTL8 NAC domain (Arabidopsis thaliana, UniProt Q9XIN7 14-156).
T7 sequence: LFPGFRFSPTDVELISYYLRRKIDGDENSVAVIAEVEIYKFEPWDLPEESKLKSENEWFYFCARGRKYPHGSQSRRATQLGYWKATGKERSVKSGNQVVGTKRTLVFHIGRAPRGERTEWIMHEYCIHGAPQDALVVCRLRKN
The note with it: protein: recombinant; tags: GST; chain copies: 2; dsDNA, one strand shown. The gist of the method: as §1

Another test concerns the target T8, GST-SND1(1-203) (Arabidopsis thaliana, UniProt Q9LPI7 1-203).
T8 sequence: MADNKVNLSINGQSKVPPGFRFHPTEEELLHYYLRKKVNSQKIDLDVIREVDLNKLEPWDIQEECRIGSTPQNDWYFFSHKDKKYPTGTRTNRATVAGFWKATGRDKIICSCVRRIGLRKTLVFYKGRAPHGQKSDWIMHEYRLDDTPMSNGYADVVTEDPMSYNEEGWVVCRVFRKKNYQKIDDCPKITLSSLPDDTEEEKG
The settings on record: protein: recombinant; tags: GST; chain copies: 2; dsDNA, one strand shown. The gist of the method:
as §1

The target in another test is T9, GST-VND7 NAC domain (Arabidopsis thaliana, UniProt Q9C8W9 9-158).
T9 sequence: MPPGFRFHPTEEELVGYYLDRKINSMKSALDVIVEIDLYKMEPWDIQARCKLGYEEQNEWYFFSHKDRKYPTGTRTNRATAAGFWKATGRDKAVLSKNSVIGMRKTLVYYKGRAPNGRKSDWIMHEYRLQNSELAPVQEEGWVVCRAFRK
The note with it: protein: recombinant; tags: GST; chain copies: 2; dsDNA, one strand shown. A digest of the protocol: as §1

In another test the target is GST-WRKY1(266-371) (Arabidopsis thaliana, UniProt Q9SI37 266-371). The settings on record: protein: recombinant; tags: GST; dsDNA, one strand shown. A digest of the protocol:
as §1

In another test the target is T10, GST-NST2(1-184) (Arabidopsis thaliana, UniProt Q9M274 1-184).
T10 sequence: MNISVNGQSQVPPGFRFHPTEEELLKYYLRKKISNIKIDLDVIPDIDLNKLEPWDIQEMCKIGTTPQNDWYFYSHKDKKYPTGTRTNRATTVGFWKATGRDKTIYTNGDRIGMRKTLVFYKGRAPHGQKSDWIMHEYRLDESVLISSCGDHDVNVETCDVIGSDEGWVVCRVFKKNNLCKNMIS
The settings on record: protein: recombinant; tags: GST; chain copies: 2; dsDNA, one strand shown. A digest of the protocol: as §1

For a further test, the target named is T11, GST-VND3 NAC domain (Arabidopsis thaliana, UniProt Q9FH59 12-162).
T11 sequence: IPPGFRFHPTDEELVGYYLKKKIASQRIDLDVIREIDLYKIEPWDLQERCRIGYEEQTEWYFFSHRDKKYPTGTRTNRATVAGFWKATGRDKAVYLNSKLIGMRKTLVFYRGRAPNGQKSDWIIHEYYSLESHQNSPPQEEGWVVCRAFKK
The note with it: protein: recombinant; tags: GST; chain copies: 2; dsDNA, one strand shown. A digest of the protocol:
as §1

Chain of GST-WRKY1(266-371) (Q9SI37 266-371): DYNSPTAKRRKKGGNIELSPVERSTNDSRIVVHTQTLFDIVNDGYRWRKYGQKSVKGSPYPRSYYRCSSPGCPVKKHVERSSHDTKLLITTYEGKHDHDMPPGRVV

Turning to CAGTCAAA, the binding signal in the test with GST-ANAC092(1-176) amounted to 0.125 E-score; with GST-NTL6(1-168), 0.0796 E-score; with GST-ANAC019 NAC domain it was 0.0978 E-score; in the test with GST-ANAC055(1-171) it was 0.063 E-score; in the test with GST-ATAF1 NAC domain, 0.11 E-score; in test [1] it was 0.0634 E-score. Besides, the binding signal with GST-NAP(1-166) is 0.0821 E-score; with GST-NTL8 NAC domain, 0.104 E-score; with GST-SND1(1-203) it was 0.124 E-score; in the test with GST-VND7 NAC domain it was 0.0973 E-score; in the test with GST-WRKY1(266-371), 0.478 E-score.
Turning to CCAAGCAA, the binding signal with GST-ANAC092(1-176) worked out at 0.31 E-score; in the test with GST-NTL6(1-168), 0.309 E-score; with GST-ANAC019 NAC domain, 0.147 E-score; in the test with GST-ANAC055(1-171), 0.0877 E-score; with GST-ATAF1 NAC domain, 0.0528 E-score; in test [1], 0.356 E-score. Also, the binding signal turned out to be 0.295 E-score with GST-NST2(1-184), 0.0676 E-score with GST-NTL8 NAC domain, 0.405 E-score in the test with GST-SND1(1-203) and 0.119 E-score with GST-VND3 NAC domain.
As for ACACGCCT, the binding signal with GST-ANAC092(1-176) was 0.319 E-score; in the test with GST-ANAC019 NAC domain, 0.189 E-score; with GST-ANAC055(1-171) it was 0.173 E-score; with GST-ATAF1 NAC domain, 0.212 E-score; in test [1], 0.411 E-score; with GST-SND1(1-203), 0.0623 E-score. Also, in the test with GST-VND3 NAC domain, the binding signal was 0.0938 E-score.
As for ACACTCCA, the binding signal came out at 0.398 E-score in the test with GST-ANAC092(1-176); 0.0899 E-score in the test with GST-ANAC019 NAC domain; 0.15 E-score with GST-ANAC055(1-171); 0.17 E-score in the test with GST-ATAF1 NAC domain; 0.429 E-score in test [1]; 0.226 E-score with GST-NST2(1-184). Also, the binding signal worked out at 0.278 E-score in the test with GST-SND1(1-203) and 0.0605 E-score with GST-VND3 NAC domain.
Consider AAGGAATG, for which the binding signal stood at 0.153 E-score with GST-ANAC092(1-176); 0.422 E-score in the test with GST-NTL6(1-168); 0.0613 E-score in the test with GST-ANAC019 NAC domain; 0.0506 E-score with GST-ANAC055(1-171); 0.07 E-score in the test with GST-ATAF1 NAC domain; 0.115 E-score in test [1]. Further, the binding signal worked out at 0.196 E-score with GST-NST2(1-184); 0.293 E-score in the test with GST-NTL8 NAC domain; 0.227 E-score with GST-SND1(1-203); 0.0905 E-score with GST-VND7 NAC domain; 0.0844 E-score in the test with GST-WRKY1(266-371).
Consider GCTAAGTA, for which the binding signal in the test with GST-NTL6(1-168) was determined as 0.429 E-score; with GST-NAP(1-166), 0.0551 E-score; with GST-SND1(1-203) it was 0.121 E-score; in the test with GST-VND3 NAC domain, 0.0851 E-score.
As for CACTCAAC, the binding signal came out at 0.4 E-score with GST-ANAC092(1-176); 0.0871 E-score with GST-NTL6(1-168); 0.151 E-score in the test with GST-ANAC019 NAC domain; 0.139 E-score in the test with GST-ANAC055(1-171); 0.0909 E-score with GST-ATAF1 NAC domain; 0.424 E-score in test [1]. The binding signal was found to be 0.237 E-score with GST-NST2(1-184), 0.243 E-score with GST-SND1(1-203) and 0.089 E-score with GST-VND3 NAC domain.
